This is a sample that favours compounds with a hit; in the whole collection about 13% have one here.
FMDV inh: antivirals against foot and mouth disease virus; AID 1159524; Potency, µM (highest dose often 57.9 µM), for the others: at the top dose activity change, negative = inhibition, hits mostly inhibitors; FMDV antiviral cell-based qHTS; hit rate 1.2% among 410,000; calls by dose curve; tested in HEK293T cells; note: read-out not given here; potency is the fitted concentration of half-maximal effect; % is set by controls: 0 for no effect and ±100 for the full control effect; nearly all actives have a fitted effect of over 45% in size
Shiga toxin inh: blocks Shiga toxin action in Vero cells | Vero cells, Shiga toxin protein synthesis inhibition reporter | inhibition, % at 38.7 µM | AID 2315 | hit rate 9.2% among 290,000; in the data active = inhibition mostly above about 28%, no sharp cut-off; inactive = mostly below about 43%; note: 0% is about no effect
MARV entry inh: Marburg virus entry inhibition; Marburg virus pseudotyped entry inhibition, cell reporter; Potency, µM (top dose mostly 37.8 µM), without a hit: at the highest dose activity change, negative = inhibition, most hits filed as inhibitors; hit rate 1.8% among 300,000; calls by dose curve; tested in HEK293 cells; note: potency is the fitted concentration of half-maximal effect; % is set by controls: 0 for no effect and ±100 for the full control effect
HCV inhibitor: inhibitors of hepatitis C virus infection; hit rate 3.4% among 340,000; Huh7.5.1 HCVcc-Cre infection, luciferase reporter, 44 h; AID 651820; Potency, µM (top dose mostly 41.8 µM), for the others: top-dose activity change, negative = inhibition, most hits filed as inhibitors; active = well fitted inhibition curve with a large enough effect; inconclusive = small, poorly fitted or top-dose-only effect, or another doubt; inactive = no such curve, though single readings can be large or run the other way; note: potency is the fitted concentration of half-maximal effect; % is set by controls: 0 for no effect and ±100 for the full control effect
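HCVcc-Cre virus at an moi near 0.5 was added right after compound to cells cultured 4 h from seeding (1,000 cells/well). Luciferase activity was determined 44 h later, 15 min after substrate addition at RT.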
CHX counter: affects cycloheximide protein synthesis inhibition readout, counter-screen | cell reporter, cycloheximide protein synthesis inhibition counterscreen | max response, % | hit rate 12% among 300,000; in the data active = max response mostly above about 13%, no sharp cut-off; inactive = mostly below about 14%; note: read at 38.3 µM for the half of the compounds with a filed dose; 0% is about no effect
Lassa entry inh: inhibitors of Lassa virus binding or cell entry; Lassa virus pseudotype entry inhibition, cell reporter; Potency, µM (series often up to 37.9 µM), for the others: top-dose activity change, negative = inhibition, actives largely listed as inhibitors; hit rate 1.2% among 300,000; calls by dose curve; tested in HEK293 cells; note: potency is the fitted concentration of half-maximal effect; % is set by controls: 0 for no effect and ±100 for the full control effect; nearly all actives have a fitted effect of over 50% in size
An asterisk follows results filed as active; ? = inconclusive; . = not tested or not shown; [ ] = remark or other dose.

SMILES	FMDV inh	Shiga toxin inh	MARV entry inh	HCV inhibitor	CHX counter	Lassa entry inh
O=C(Cc1ccc(Cl)cc1)Nc1ccccc1C(=O)Nc1ccc(C(=O)O)cc1	-12%	-6	.	13%	0	.
Cc1ccc(C(=O)NC2CCc3ccccc3C2=O)cc1 (configuration not stated)	35%	65*	?	-9%	30*	?
Nc1nc(Cl)cc(NCCc2ccccc2)n1	.	13	.	.	15*	.
COc1ccc(CCNc2c([N+](=O)[O-])c(=O)oc3ccccc23)cc1OC	6%	-9	-9%	1%	-3	-4%
CCOc1ccc(OC(=O)C(CCS(C)(=O)=O)N2C(=O)c3ccccc3C2=O)cc1 (configuration not stated)	-13%	15	10%	6%	-2	5%
Cc1nn(Cc2ccc(Cl)cc2)c(C)c1NC(=O)CCCn1nc(C)c([N+](=O)[O-])c1C	-27%	-3	13µM*	-7%	-4	?
Cc1ccc(/C(N)=N/OC(=O)CCCc2ccccc2)cc1	12%	43*	4%[46.1 µM]	-2%	57*	26%[46.1 µM]
CC(=NNc1nc2ccccc2o1)c1cc2ccccc2cn1	-20%	.	0.35µM*	?	.	0.79µM*
CCOc1ccc(CCNC(=O)c2cc3c(=O)[nH]c4ccc(C)cc4c3s2)cc1OCC	0%	.	?	.	.	10%[46.1 µM]
COc1ccc(C)cc1-n1nnnc1SCC(=O)NNC(=O)c1ccc([N+](=O)[O-])cc1	-11%	22	-1%[46.1 µM]	?	-2	-5%
C/C(=N/Nc1ccccc1C(=O)O)c1cccs1	81%	28	6%	17%	20*	?
CCOc1ccc(NC(=O)Nc2cc(OCC(F)(F)F)cc(OCC(F)(F)F)c2)cc1	-12%	7	?	?	7	?
COc1ccc(Oc2ncc3ncc(=O)n(CCc4ccccc4)c3n2)cc1	-9%	.	.	.	.	.
Cc1ccc(C(=O)CCC(=O)O)cc1	.	-12	1%	.	-4	.
CC(=O)N(C)c1ccc(NC(=O)Nc2ccccc2C)cc1	44%	82*	?	-6%	39*	17%[46.1 µM]
COc1cccc(-c2nc3c(c(SCC(=O)N4CCOCC4)n2)Cc2c(CO)cnc(C)c2O3)c1	-8%	27	.	11µM*	0	.
C/C(=C\C[Si](C)(C)C)CCC=O	.	.	-25%[14.2 µM]	.	.	.
Cc1sc2ncnc(N(C)C3CCCCC3)c2c1C	-23%	45*	-25%[46.1 µM]	-2%	11	-7%
O=C(Nc1ccc2c(c1)OCO2)c1ccccn1	61%	.	.	-7%	.	.
C/C(=N\NC(=O)c1ccc2c(c1)OCO2)c1ccc(NC(=O)CCCC(=O)O)cc1	-1%	57*	?	-6%	34*	-8%[46.1 µM]
O=C(Nc1nc(-c2ccccn2)cs1)c1cc(Cl)ccc1[N+](=O)[O-]	-24%	21	2.8µM*	10µM*	11	4.5µM*
O=C(Cc1ccc(-n2cccc2)cc1)NCc1cccs1	-17%	26	?	-18%	-5	2%
COc1ccc(CNC(=O)C(C)n2ccc3cc(S(=O)(=O)N4CCCCCC4)ccc32)cc1 (configuration not stated)	-21%	-3	.	6.3µM*	-1	.
O=C(NCCc1ccc(Cl)cc1)c1ccc2ccccc2n1	7%	70*	-2%[46.1 µM]	3%	22*	-5%
COC(OC)C1Nc2ccccc2C(=O)N1c1ccc(F)cc1 (configuration not stated)	-18%	.	0%	8%	.	1%
SMILES	FMDV inh	Shiga toxin inh	MARV entry inh	HCV inhibitor	CHX counter	Lassa entry inh
COc1ccc(/C=C2\SC(=S)N(CCC(=O)NC3=NCCS3)C2=O)cc1OC	-11%	-13	?	-26%	-1	0%
Cc1ccc(CCNC(=O)c2nnc(CS(=O)(=O)c3ccccc3)o2)cc1	-15%	-3	.	-18%	-3	.
CCc1nnc(NC(=O)C2CCCN(S(=O)(=O)c3ccc(OC)cc3)C2)s1 (configuration not stated)	-13%	72*	-23%[14.2 µM]	0%	38*	-19%
O=C(C1CCCO1)N1CCN(S(=O)(=O)c2cccc3nsnc23)CC1 (configuration not stated)	-8%	7	-13%	6%	-4	-4%
CCc1ccc2nc(Nc3ccc(OC)cc3OC)c(C#N)cc2c1	13%	-2	-5%	3.5µM*	1	20%[46.1 µM]
O/N=C1/CCSc2ccccc21	-7%	11	4%	12%	6	4%
CC(C)(C)c1ccc(-c2nnc(N)o2)cc1	25%	67*	12%[46.1 µM]	1%	37*	-9%
COc1ccc(CCNc2ccncn2)cc1OC	-21%	-14	-5%	-29%	-1	0%
O=C(CCNS(=O)(=O)c1ccc(Br)s1)N1CCN(c2ccccc2)CC1	4%	-4	?	-15%	-1	?
c1ccc(N2CCN(c3ccccc3)C2c2cccnc2)cc1	10µM*	48*	6%	-9%	26*	0%
CCCCc1nc2cc(C(=O)N3CCC(OCCOC)CC3)ccc2o1	14%	73*	?	5%	28*	9%[46.1 µM]
O=C(Nc1ccc(Cl)cc1)c1ccc(-c2ccccn2)s1	36%	72*	?	0%	42*	12%
CC(C)(C)[C@@H]1C=C(C(=O)Nc2ccccc2)O[C@H](OCc2ccc(CO)cc2)C1	-7%	50	.	-27%	26*	.
O=C(Nc1ccccc1)OCCOc1ccccc1Br	46%	28*	.	-17%	35*	.
COc1ccc(N2CCN(C(=O)CCC(=O)N3Cc4ccccc4Oc4ncccc43)CC2)cc1	-25%	-7	-27%[46.1 µM]	?	-1	-26%[46.1 µM]
O=C(/C(=N\Nc1ccc([N+](=O)[O-])cc1)Sc1nnnn1-c1ccccc1)c1ccccc1	?	-12	0.89µM*	41%	-2	12%
COc1cccc(CNCC(=O)Nc2ccc(N3CCOCC3)cc2)c1	-17%	7	.	-1%	-2	.
CCOc1ccccc1Nc1ncnc2ccc(Br)cc12	-26%	2	?	22µM*	-4	-4%[46.1 µM]
c1csc(Cc2nn3c(-c4ccncc4)nnc3s2)c1	-17%	-5	-9%	-20%	-3	8%
Cn1nnnc1Sc1ncnc2scc(-c3ccccc3)c12	22µM*	4	7.1µM*	-3%	2	?
Cc1ccc2nc(-c3ccsc3)c(Nc3ccccc3C)n2c1	?	.	-16%[46.1 µM]	.	.	-25%[46.1 µM]
CCC(=NCc1ccco1)c1c(O)n(-c2ccc(OC)cc2)c(=O)[nH]c1=O	-8%	-5	11%[46.1 µM]	3%	-2	1.6µM*
Cc1ccc(Nc2ccccc2)cc1	1%	13	-2%[46.1 µM]	16%	19*	11%
O=C(Nc1ccccn1)c1ccc(Cl)c([N+](=O)[O-])c1	18%	64*	1%[46.1 µM]	-10%	20*	0%[46.1 µM]
COc1ccc(C(=O)c2coc3ccc(OC(C)=O)cc23)cc1	-45%	72*	?	?	27*	?
O=C(c1ccc(-c2ccccc2)cc1)N1CCC2CC1c1cc(-c3ccc4c(c3)OCO4)ccc12 (configuration not stated)	23%	.	.	.	.	.
Nc1cc(S(=O)(=O)N2CCOCC2)ccc1Oc1cccc(Br)c1	?	.	?	5µM*	.	?
